Bioassay records from PubChem BioAssay.
PAX8 inh HTS: lowers PAX8-driven luciferase in RMG-I cells. RMG-I TPO-luciferase reporter, SteadyGlo, 24 h. inhibition, % at 12.6 µM. 1.2% of 360,000 active. AID 652154;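 active means mean replicate inhibition at least 60% with every replicate also reaching 60%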;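 further: luciferase light reporting Pax8 driven TPO promoter activity; plate controls were median of neutral control wells for no effect and mitoxantrone controls for full effect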
Beta apoptosis: beta cell apoptosis inhibition | INS-1E cytokine-induced death, ATP luminescence, 48 h; percent of positive-control rescue, neutral wells zero | protection from apoptosis, % (test concentration not listed) | 0.8% of 300,000 active | AID 435005;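 active means Every replicate reaches about 75%, or at least half do and their mean reaches it too, limit read from the data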;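 further: 0% = cytokine-treated negative control wells and 100% = positive control rescue; higher means more ATP so stronger rescue from cytokine killing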
Gli-Sufu block: Gli-Sufu pathway antagonism; 0.74% of 340,000 active; inhibition, % at 5 µM; Sufu-KO-LIGHT fibroblasts, Gli luciferase reporter luminescence; AID 588413;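 active means inhibition above about 55%, limit read from the data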;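 further: 0% = DMSO-treated cells and 100% = wells with medium but no cells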
CSC inhib: blocks cancer stem cells. cancer stem cell-like cells viability, luminescence. inhibition, % at 7.5 µM. 1.1% of 300,000 active; in the data active means inhibition above about 75%; tested in HMLE shEcad cells
Mdm2-MdmX inh: inhibitors of human Mdm2/MdmX interaction. O15151+Q00987. SaOS-2 split-luciferase Mdm2/MdmX complementation, luminescence. AID 485346. inhibition, % at 8 µM. 3% of 330,000 active;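 active means inhibition of at least 50% at 8 µM in the primary screen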
Shn3 3UTR inh: inhibitors of Schnurri-3 3'UTR reporter in osteoblasts; inhibition, % at 12.5 µM; Clone20 osteoblast Shn3 3'UTR firefly luciferase, 24 h; 0.52% of 360,000 active;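 active means mean inhibition of at least 75% with every replicate also reaching 75%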;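 further: 0% = median of neutral control wells and 100% = pilot-screen positive control compound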
Mdm2-MdmX conf: human Mdm2/MdmX binding inhibition, confirmed | inhibition, % at 8 µM | shares compounds with Mdm2-MdmX inh | 55% of 10,000 active | luminescent assay; in the data active means inhibition above about 40%
Full FLuc ctr: counter-screen for Mdm2/MdmX inhibitors: full-length luciferase. 77% of 6,200 active. shares compounds with Mdm2-MdmX inh. AID 504607. inhibition, % at 8 µM. SaOS-2 full-length luciferase counterscreen, luminescence;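 active means mean inhibition at 8 µM reaching about 37%, which flags the compound as non-specific, limit read from the data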;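 further: p53-null SaOS-2 cells with luciferase driven by a doxycycline-inducible promoter; compound on cells about two nights before reading with doxycycline added after day one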
The depositor's hits bear a star; ? = inconclusive; . = no result given. Most compounds without a hit are left out; they make up all but 4% or so of the library.

SMILES	PAX8 inh HTS	Beta apoptosis	Gli-Sufu block	CSC inhib	Mdm2-MdmX inh	Shn3 3UTR inh	Mdm2-MdmX conf	Full FLuc ctr
Cc1cc(C)c2c(c1)/C(=C/C(=O)c1ccc(Br)s1)C(=O)N2	.	-6	3	?	96*	50	41*	87*
COc1ccc(-c2cccc(-c3cc(=O)oc4cc(OC)cc(OC)c34)c2)cc1	58	.	40	.	78*	10	54*	68*
O=C(Nc1ncnc2c1C(c1ccccc1)c1c(ccc3ccccc13)O2)c1ccccc1 (stereo not given)	32	82*	27	.	65*	11	52*	45*
Cc1ccccc1C(=O)O/N=C(\N)c1ccccc1	-38	6	-93	-1	86*	-1	41*	114*
COc1ccc(-c2cc(-c3ccccc3)c(C#N)c(SCC(=O)Nc3ncc(C)s3)n2)cc1	34	.	-2	.	27	10	.	.
CCS(=O)(=O)Nc1ccc2c(c1)C(=O)N(C)C[C@H](OC)[C@@H](C)CN(Cc1ccccn1)[C@H](C)CO2	-5	.	.	.	.	.	.	.
O=C(Nc1ccc(F)cc1)N1[C@H](CO)[C@H]2c3ccccc3NC[C@H]21	8	.	.	.	.	.	.	.
CCCC(=O)NC(c1ccc(OC)cc1)c1c(O)ccc2ccccc12 (stereo not given)	7	1	-14	50	50*	0	39	61*
CN1CCN(Cc2nc3ccccc3c(=O)n2Cc2nc(-c3ccc([N+](=O)[O-])cc3)cs2)CC1	55	5	22	21	95*	-5	31	.
N=c1c(-c2nc3ccccc3[nH]2)cc(C(=O)c2cccs2)nn1-c1ccc(Cl)cc1	.	37	.	31	63*	.	30	.
CCOc1ccccc1C1CC(=O)Nc2cc3c(cc21)OCO3 (stereo not given)	.	33	21	62	40	31	.	.
Cc1ccc(C(=O)NC(=S)Nc2cc(C(F)(F)F)ccc2Cl)cc1	.	5	12	1	55*	9	-14	.
CCc1cc(=O)[nH]c(-n2[nH]c(-c3ccccc3)cc2=O)n1	-12	-3	-1	.	-6	-23	.	.
CCC(=O)N1C[C@H](O)COC[C@H]2O[C@H](CC(=O)NCC3CCCCC3)CC[C@@H]21	8	.	.	.	.	.	.	.
Cc1c(CCOC(=O)CC23CC4CC(CC(C)(C4)C2)C3)sc[n+]1CC(=O)c1ccccc1	-7	24	16	100*	54*	58	14	.
COc1ccc(S(=O)(=O)Nc2ccc3c(c2)C(=O)N([C@H](C)CO)C[C@H](C)[C@H](CN(C)S(=O)(=O)c2ccc(F)cc2)OCCCC[C@@H](C)O3)cc1	0	.	.	.	.	.	.	.
O=C(NC(CSCc1ccccc1)C(=O)N/N=C/c1ccc(O)cc1O)c1ccc([N+](=O)[O-])cc1 (stereo not given)	.	78*	76*	105*	65*	91*	74*	34
C[C@@H]1CN([C@@H](C)CO)C(=O)c2cc(N(C)C)ccc2O[C@@H](C)CCCCO[C@H]1CN(C)C(=O)C1CCCCC1	-1	.	.	.	.	.	.	.
CCOC(=O)c1sc(/N=C/N(C)C)c(C(=O)OCC)c1C	.	-12	-2	14	13	-16	.	.
COc1ccc(C(CCNC(C)c2ccccc2)c2ccc(F)cc2)cc1 (stereo not given)	81*	21	26	11	73*	75	32	.
O=C(N/N=C/c1cc(Br)cs1)c1ccc2c(c1)OCCO2	-77	5	-92	?	3	-120	.	.
COc1ccccc1C(=O)Nc1ccc2c(c1)OC[C@@H](C)N(C)C[C@H](C)[C@@H](OC)CN(C)C2=O	7	.	.	.	.	.	.	.
COc1ccc(NC(=O)Nc2ccc3c(c2)CC(=O)N([C@H](C)CO)C[C@H](C)[C@H](CN(C)Cc2ccc(Oc4ccccc4)cc2)O3)cc1	21	.	.	.	.	.	.	.
O=C(CN1C(=O)/C(=C/c2ccc(F)cc2)SC1=S)N1CCN(CCc2ccccn2)CC1	17	.	15	6	60*	-10	-11	.
CCc1ccc(C2NC(=S)NC3=C2C(=O)N(c2ccccc2OC)C(c2ccc(CC)cc2)N3)cc1 (stereo not given)	33	-8	-17	.	44	-39	.	.
SMILES	PAX8 inh HTS	Beta apoptosis	Gli-Sufu block	CSC inhib	Mdm2-MdmX inh	Shn3 3UTR inh	Mdm2-MdmX conf	Full FLuc ctr
N/C(=N\OC(=O)c1cccc(Br)c1)c1ccccc1	.	2	-9	6	-51	-89	.	.
Cc1ccc(Nc2nc(NCc3ccco3)c3ccccc3n2)cc1	16	76*	34	56	70*	96*	-42	.
C=CCNC(=S)N/N=C/c1cn(-c2ccccc2)nc1-c1ccc(OC)cc1	29	4	10	-8	51*	-12	16	.
CCN(CC)C(=O)[C@H]1CC(CC(=O)NCCC2=CCCCC2)C(=O)N2CCc3c([nH]c4ccccc34)[C@]12C (stereo not given in full)	21	-3	16	-5	1	14	.	.
CC(Sc1nnc2c(n1)[nH]c1ccccc12)C(=O)NC1CCCCC1 (stereo not given)	16	18	45	.	4	30	.	.
CC(C)c1nnc(NC(=O)c2nc(S(=O)(=O)Cc3ccccc3)ncc2Cl)s1	17	.	38	.	97*	94*	76*	50*
Cc1cc(C)c2ccc(N)nc2c1O	-6	34	0	25	83*	75	75*	41*
O=C(Nc1ccc(Cl)cc1)c1nc[nH]c1C(=O)NCCCNC(=O)c1[nH]cnc1C(=O)Nc1ccc(Cl)cc1	.	37	.	.	97*	.	-5	.
CN(C)CCCN(C(=O)c1ccc2c(c1)CCCC2)c1nc2ccc(Cl)cc2s1	4	17	24	-5	54*	19	19	.
O=C(c1ccc(Cl)c(Cl)c1)N1CCC(=O)N(C(COCc2cccc(Cl)c2)Cc2ccccc2)CC1 (stereo not given)	?	14	14	45	54*	32	24	.
CCn1c(Cl)c(C=O)s/c1=N\S(=O)(=O)c1ccccc1	10	117*	2	?	100*	99*	98*	51*
CCc1ccc(NC(=S)/N=C(\N)Nc2nc(C)c3cc(CC)ccc3n2)cc1	13	4	28	22	63*	11	60*	60*
Cn1cnc(S(=O)(=O)N2CC[C@@H]3[C@H](CO)Nc4ccc(C#Cc5ccccc5F)cc4[C@@H]32)c1	16	.	.	.	.	.	.	.
O=C(C[C@H]1CC[C@H](NS(=O)(=O)c2ccccc2)[C@H](CO)O1)N1CCC(Cc2ccccc2)CC1	10	.	.	.	.	.	.	.
CCC1(c2ccccc2)ON(c2c(Br)cccc2Br)C1=O (stereo not given)	18	-8	-26	43	93*	-26	91*	47*
N#Cc1c(-c2ccc3c(c2)OCO3)cc[nH]c1=O	.	-7	-4	-21	4	2	.	.
